Several values for one entry are separate records, joined by “and”; a condition that tells them apart may be missing. Identical values can stand only once. Inconclusive results are not listed. Unmarked numbers belong to inactive results. Activity calls are given as the source filed them. Calls come from the whole dose curve; as a rule, active = well fitted inhibition curve with a large enough effect; inconclusive = small, poorly fitted or top-dose-only effect; inactive = flat fitted curve, though single readings scatter. Non-standard residues stand in square brackets, D forms with d. Residues, ends and D or L forms follow the SMILES beside them. Orn = NCCC[C@H](N)C(=O)O
system: astro; test: Drug repurposing screens with cells derived from glioblastoma tumor samples (AID 1345199); conditions: viability, ATP luminescence, 48 h; series mostly up to 45.9 µM; activity, negative = cell killing: at the top concentration; note: nearly all actives have a fitted effect of over 40% in size
Experimental: CD133+ cells were isolated from GBM patient biopsies and cultured as neurospheres. Neurospheres from four patients were used to screen the NCATS pharmaceutical collection (NPC) library of approved drugs and bioactive compounds. […] The neurospheres were incubated with drugs for 48 hours in 1536-well format, then assayed with an ATP content cell viability assay. […] These hits were cherry picked to confirm activity in the four original GBM lines screened plus three other slower growing GMB lines (unable to yield enough cells for a full primary screen). Variable activities of the confirmed primary hits in the different GBM patient lines were observed. The patient line 206 responded to the greatest number of compounds and line 923 responded to the least amount of active compounds.
% is set by controls: 0 for no effect and ±100 for the full control effect; potency is the fitted concentration of half-maximal effect.

| Structure (SMILES) | activity, negative = cell killing | Potency |
| --- | --- | --- |
| CCCCC/C=C\C/C=C\CCCCCCCC(=O)O | -12.8% | – |
| CC(C)(C)C(=O)OCOC(=O)[C@@H]1N2C(=O)[C@@H](N=CN3CCCCCC3)[C@H]2SC1(C)C | -2.81% [at 21.2 µM] | – |
| CCC[C@@H]1C[C@@H](C(=O)N[C@@H]([C@H]2O[C@H](SC)[C@H](OP(=O)(O)O)[C@@H](O)[C@H]2O)[C@H](C)Cl)N(C)C1 | – | inactive |
| CO[C@H]1C=CO[C@@]2(C)Oc3c(C)c(O)c4c(O)c(c5c(c4c3C2=O)=NC2(CCN(CC(C)C)CC2)N=5)NC(=O)/C(C)=C\C=C/[C@H](C)[C@H](O)[C@@H](C)[C@@H](O)[C@@H](C)[C@H](OC(C)=O)[C@@H]1C | -20.6% | – |
| CC1(C)O[C@@H]2C[C@H]3[C@@H]4CCC5=CC(=O)C=C[C@]5(C)[C@H]4[C@@H](O)C[C@]3(C)[C@]2(C(=O)CO)O1 | -8.13% | – |
| CC(C)C[C@@H]1NC(=O)[C@H](CCCN)NC(=O)[C@H](C(C)C)NC(=O)[C@@H]2CCCN2C(=O)[C@@H](Cc2ccccc2)NC(=O)[C@H](CC(C)C)NC(=O)[C@H](CCCN)NC(=O)[C@H](C(C)C)NC(=O)[C@@H]2CCCN2C(=O)[C@@H](Cc2ccccc2)NC1=O (cyclo(V[Orn]L[dF]PV[Orn]L[dF]P)) | – | 3.98 µM (active) |
| CC(NNC(=O)c1ccccc1)c1ccccc1 (stereo not given) | -9.8% | – |
| Cc1cn([C@H]2C[C@H](O)[C@@H](CO)O2)c(=O)[nH]c1=O | 4.13% | – |
| CC[N+](C)(C)Cc1ccccc1Br | -0.287% [at 21.2 µM] | – |
| CN1Cc2c(N)cccc2C(c2ccccc2)C1 (stereo not given) | -22.7% | – |
| Cc1c(C)c2c(c(C)c1O)CC[C@@](C)(CCC[C@H](C)CCC[C@H](C)CCCC(C)C)O2 | – | inactive |
| CC[C@H]1OC(=O)C[C@@H](O)[C@H](C)[C@@H](O[C@@H]2O[C@H](C)[C@@H](O)[C@H](N(C)C)[C@H]2O)[C@@H](CCN2C[C@H](C)C[C@H](C)C2)C[C@@H](C)C(=O)/C=C/C(C)=C/[C@@H]1CO[C@@H]1O[C@H](C)[C@@H](O)[C@@H](OC)[C@H]1OC | -12.8% | – |
| CCN(CC)CCOc1ccc(-c2nc3cc(Cl)ccc3s2)cc1 | – | 20 µM (active) |
| CCCCC(CC)COC(=O)CC(C(=O)OCC(CC)CCCC)S(=O)(=O)O (stereo not given) | -19.7% | – |
| Nc1ccn([C@H]2CS[C@@H](CO)O2)c(=O)n1 | -15.3% | – |
| CCCCCCCCCCCCCCCC(=O)OCC(COC(=O)CCCCCCCCCCCCCCC)OC(=O)CCCCCCCCCCCCCCC | -9.96% | – |
| CCCCC(=O)N(Cc1ccc(-c2ccccc2-c2nn[nH]n2)cc1)[C@@H](C(=O)O)C(C)C | -15.8% | – |
| CCC(=O)O[C@@H]1CC(=O)O[C@H](C)C/C=C/C=C/[C@H](O)[C@H](C)C[C@H](CC=O)[C@H](O[C@@H]2O[C@H](C)[C@@H](O[C@H]3C[C@@](C)(O)[C@@H](OC(=O)CC)[C@H](C)O3)[C@H](N(C)C)[C@H]2O)[C@H]1OC | 20% [at 21.2 µM] | – |
| COc1ccc(C[C@@H](C)NC[C@H](O)c2ccc(O)c(NC=O)c2)cc1 | -21.8% | – |
| C=C[C@]1(C)C[C@@H](OC(=O)CSC(C)(C)CNC(=O)[C@H](N)C(C)C)[C@]2(C)[C@H](C)CC[C@]3(CCC(=O)[C@H]32)[C@@H](C)[C@@H]1O | -25.8% | – |

| Structure (SMILES) | activity, negative = cell killing | Potency |
| --- | --- | --- |
| CCCCC(=O)O[C@]1(C(=O)CO)[C@H](C)C[C@H]2[C@@H]3CCC4=CC(=O)C=C[C@]4(C)[C@@]3(F)[C@@H](O)C[C@@]21C | -15.4% | – |
| CC1=C(/C=C/C(C)=C/C=C/C(C)=C/C=C/C=C(C)/C=C/C=C(C)/C=C/C2=C(C)CCCC2(C)C)C(C)(C)CCC1 | -8.06% | – |
| C[C@]12C=CC(=O)C=C1CC[C@@H]1[C@@H]2[C@@H](O)C[C@@]2(C)[C@H]1CC[C@]2(O)C(=O)COC(=O)CCC(=O)O | -15.1% | – |
| CCCCCCOc1ccc(C(=N)N(CCCC)CCCC)c2ccccc12 | – | 17.8 µM (active) |
| CCCCCCCCCCCCCC[n+]1ccc(C)cc1 | – | 3.16 µM (active) |
| Cc1cc(C(=O)NNCc2ccccc2)no1 | -7.86% [at 21.2 µM] | – |
| CC(=O)N[C@@H](CC(=O)N[C@@H](CCC(=O)O)C(=O)O)C(=O)O | 5.93% | – |
| CCCCCCCCCCCC[n+]1ccc2ccccc2c1 | – | 5.01 µM (active) |
| COc1cc2c(cc1O)CCN[C@]21CS[C@@H]2c3c(OC(C)=O)c(C)c4c(c3[C@H](COC1=O)N1[C@@H]2[C@H]2c3c(cc(C)c(OC)c3O)C[C@@H]([C@@H]1O)N2C)OCO4 | – | 8.91 µM (active) and 14.1 µM (active) |
| CO[C@@H]1[C@@H](O[C@@H]2O[C@H](C)[C@@H](O[C@H]3C[C@@](C)(O)[C@@H](O)[C@H](C)O3)[C@H](N(C)C)[C@H]2O)[C@@H](CC=O)C[C@@H](C)[C@@H](O[C@@H]2CC[C@H](N(C)C)[C@@H](C)O2)/C=C/C=C/C[C@@H](C)OC(=O)C[C@H]1O | -18.7% [at 21.2 µM] | – |
| O=S(=O)(O)O | -26.1% | – |
| C=C(NC(=O)C(=C)NC(=O)c1csc(C2=N[C@@H]3c4csc(n4)[C@H]4NC(=O)c5csc(n5)[C@H]([C@](C)(O)[C@@H](C)O)NC(=O)[C@H]5CSC(=N5)C(=CC)NC(=O)C([C@@H](C)O)NC(=O)c5csc(n5)[C@]3(CC2)NC(=O)[C@H](C)NC(=O)C(=C)NC(=O)[C@H](C)NC(=O)C([C@@H](C)CC)NC2C=Cc3c([C@H](C)O)cc(nc3C2O)C(=O)O[C@@H]4C)n1)C(N)=O (stereo not given in full) | -2.92% [at 21.2 µM] | – |
| CC[C@@H](C(=O)[C@@H](C)[C@@H](O)[C@H](C)CCc1ccc(C)c(O)c1C(=O)O)[C@H]1O[C@](CC)([C@H]2CC[C@](O)(CC)[C@H](C)O2)C[C@@H]1C | – | 7.08 µM (active) |
| CC1=C(/C=C/C(C)=C/C=C/C(C)=C/C=C/C=C(C)/C=C/C=C(C)/C=C/C2=C(C)C(=O)CCC2(C)C)C(C)(C)CCC1=O | -29.6% | – |
| O=C(COc1ccc(Cl)cc1)OCCNC12CC3CC(CC(C3)C1)C2 | -15.1% | – |
| CC(C)=O | -14.3% | – |
| COc1ccc(CCNC[C@H](O)c2ccc(O)cc2)cc1OC | -15.7% | – |
| Nc1c(Br)cc(Br)cc1CNC1CCC(O)CC1 (stereo not given) | -18.5% | – |
| C/C1=C2N=C(/C=C3N=C(/C(C)=C4\[N-][C@@](C)([C@@H]5N=C1[C@](C)(CCC(=O)NCC(C)OP(=O)(O)O[C@H]1[C@@H](O)[C@@H](n6cnc7cc(C)c(C)cc76)O[C@@H]1CO)[C@H]5CC(N)=O)[C@@](C)(CC(N)=O)[C@@H]4CCC(N)=O)[C@@](C)(CC(N)=O)[C@@H]\3CCC(N)=O)C(C)(C)[C@@H]/2CCC(N)=O.CC(=O)O.[Co] (stereo not given in full) | -25.4% | – |
| C[C@]12CCC(=O)C=C1CC[C@@H]1[C@@H]2[C@@H](O)C[C@@]2(C)[C@H]1CC[C@]2(O)C(=O)COP(=O)(O)O | -7.9% | – |
